Values joined by “and” are separate entries in the source; they are usually repeats but may differ in a detail not shown here. Identical values can stand only once. Inconclusive results are not listed. Some compounds were tested as several samples or in several runs, with calls that do not always agree. Active and inactive are the calls of the source. Unless noted, no rule for the calls is given here.
Tests used:
[1] = biological target: GTPase HRas (Homo sapiens) (UniProt P01112); assay: Ras wt fluorescent GTP loading blockade – biochemical, wildtype, multiplex bead flow cytometry, dose response (AID 1335;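 active = fitted half-maximal concentration within 10 nM to 100 µM, steepness 0.5 to 2, significant signal drop, low assay interference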); details: bead-based flow cytometry, Bodipy-GTP binding to GST-Ras; at 100 µM (top of the series)
[2] = rapamycin-like changes in RPL19A-GFP expression – cell-based, S. cerevisiae, multiplex flow cytometry, primary screen (AID 1862; in the data active = percent of DMSO control GFP below about 86%;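 also: lower values mimic rapamycin by blocking the RPL19A rise seen in DMSO cells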); details: S. cerevisiae RPL19A-GFP strain, flow cytometry fluorescence, 3 h; at 10 µM; stronger effect = lower value
[3] = TOR pathway GLN3 branch reporter MEP2-GFP changes – S. cerevisiae, multiplex flow cytometry, primary screen (AID 1867;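 active = GFP response, as percent of the DMSO control, above the screen-wide mean plus 3 SD, about 139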;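 also: median GFP channel fluorescence of barcode-gated MEP2-GFP cells measured by flow cytometry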); details: S. cerevisiae MEP2-GFP strain, 3 h, at 10 µM, stronger effect = higher value
[4] = TOR pathway RTG branch CIT2 reporter changes – S. cerevisiae, GFP fusion, multiplex flow cytometry, primary screen (AID 1870;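 active = percent response above a set limit, the screen-wide mean plus 3 SD, cut at about 130% in these data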;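 also: barcoded CIT2-GFP strain pooled with four other GFP strains with rapamycin as positive control; median GFP fluorescence per well over plate mean of DMSO wells so 100% = DMSO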); details: S. cerevisiae CIT2-GFP expression, 3 h, at 10 µM, stronger effect = higher value
[5] = TOR pathway LAP4-GFP level changes – S. cerevisiae, multiplex flow cytometry, primary screen (AID 1873;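 active = GFP signal, as percent of the solvent control, above the screen mean plus 3 SD, about 149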); details: S. cerevisiae LAP4-GFP expression, 3 h, at 10 µM, stronger effect = higher value
[6] = yeast AGP1-GFP level changes, GLN3 branch – cell-based, multiplex flow cytometry, S. cerevisiae, primary screen (AID 1887;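 active = GFP signal above the screen-wide mean plus 3 SD, that is over about 124.5% of the solvent control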;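 also: AGP1-GFP fusion strain of S. cerevisiae within a five-strain barcoded multiplex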); details: 3 h, at 10 µM, stronger effect = higher value
[7] = reduced mouse 2C T cell binding to pMHC/ICAM-1 vesicles – MLPCN validation set, flow cytometry, LFA-1/ICAM-1 modulator project, pilot screen (AID 2523;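 active = response below a set limit, under 55% cells CD8-positive and vesicle-bound, and CD8 cells' 90th-percentile brightness under 279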;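 as to vesicle binding response: mean PE anti-B7-1 fluorescence of CD8+ cells relative to row control; 100% = QL9-loaded vesicles with DMSO vehicle in the same plate row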); details: 2C mouse CD8+ T cells, at 7 µM, stronger effect = lower value; double positive events: measured here: CD8+/vesicle+ event percentage
[8] = biological target: Integrin beta-1 (Homo sapiens) + Integrin alpha-4 (Homo sapiens) (UniProt P13612+P05556); assay: alpha4beta1 integrin LIBS antibody binding reduction – U937 cells, HUTS-21 mAb, flow cytometry, validation set, VLA-4 allosteric modulator project, pilot screen (AID 2674;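 active = inhibition above 50%, about 3 SD of the validation set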;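 also: antibody binding induced by the VLA-4 ligand LDV present at three times its Kd; 0% = LDV ligand with antibody and no compound and 100% = antibody without LDV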); details: HUTS-21 LIBS mAb binding, at 6.7 µM, stronger effect = higher value
[9] = calorie-restriction mimetic ROS inhibitors, yeast – validation compound set, pilot screen (AID 2706;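 active = superoxide response below 65% of plate, a cut near 3 SD across the whole screen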;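 also: yeast exposed to compound for one week at 30 degrees C before staining; 100% = mean of all compound wells on the same plate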); details: S. cerevisiae aging, superoxide DHE fluorescence; at 10 µM; stronger effect = lower value
[10] = biological target: Beta-adrenergic receptor kinase 1 (Homo sapiens) (UniProt P25098); assay: GRK2 binders displacing RNA aptamer, biochemical, validation, human GRK2, bead flow cytometry (AID 488806;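 active = aptamer binding inhibition above 30%, about 3 SD of noise from non-fluorescent compounds; inactive = inhibition at or below 30%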); details: bead-bound GRK2, FAM-aptamer displacement, at 10 µM, stronger effect = higher value
[11] = biological target: Beta-2 adrenergic receptor (Homo sapiens) (UniProt P07550); assay: agonist-induced loss of surface beta2AR – cell-based, FAP fluorogen, flow cytometry, validation set, pilot screen (AID 504459;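 active = percent response above 42, roughly 3 SD of non-fluorescent test compounds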;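 also: agonist-driven loss of surface beta2AR via internalization measured by FAP dye flow cytometry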); details: Am2.2-beta2AR cells, at 10 µM, stronger effect = higher value
[12] = biological target: AP-2 complex subunit beta (Homo sapiens) (UniProt P63010); assay: beta-arrestin/AP2 interaction blockers – biochemical, validation set, GST-AP2 beads, flow cytometry, pilot screen (AID 504541;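 active = inhibition above 54%, about 3 SD of non-fluorescent compounds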;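 also: AP2 carries R879A mutation and is captured from E. coli lysate; bead-bound FITC arrestin peptide fluorescence measuring arrestin peptide binding to AP2; 0% = DMSO wells and 100% = excess unlabeled arrestin peptide control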); details: FITC arrestin peptide, at 10 µM, stronger effect = higher value
[13] = cytosolic pH regulators acting via V-ATPase – S. cerevisiae, pHLuorin, HTS validation (AID 504600; in the data active = response above about 15%;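 also: plate controls were DMSO for no effect and reference compound for full effect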); details: V-ATPase proton transport, at 10 µM, stronger effect = higher value
[14] = tested on: anti-desmoglein-3 scFv antibody binding to human DSG3; assay: blockers of pathogenic pemphigus antibody–desmoglein-3 binding – biochemical, validation compound set, bead-based, flow cytometry, pilot screen (AID 588368;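 active = binding below the plate cutoff, the plate median minus 3 SD, with a reading above zero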;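 also: signal is the median channel fluorescence of bead-bound GFP antibody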); details: Protein G beads, DSG3-Fc, scFv-GFP binding, at 10 µM, stronger effect = lower value
[15] = tested on: Botulinum neurotoxin type F light chain protease (Clostridium botulinum); assay: Clostridium botulinum type F light chain protease inhibitors, microsphere substrate cleavage, validation (AID 588459); details: multiplex microsphere protease substrate cleavage assay, flow cytometry; at 10 µM; stronger effect = higher value
[16] = biological target: Botulinum neurotoxin type A (Clostridium botulinum) (UniProt P0DPI0); assay: BoNT/A light chain protease inhibitors, biochemical, multiplex microsphere flow cytometry, validation set (AID 588460); details: at 10 µM, stronger effect = higher value
[17] = biological target: Lethal factor (Bacillus anthracis) (UniProt P15917); assay: Bacillus anthracis lethal factor inhibition, microsphere flow cytometry protease assay, validation at 10 µM (AID 588461); details: multiplex microsphere protease cleavage assay, stronger effect = higher value
[18] = Nile Red efflux blockade in pump-expressing yeast – validation compound set, multiplex, phenotypic, pilot screen (AID 588506;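 active = efflux inhibition above 0.42, the validation set average plus 4 SD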;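 also: Nile Red retained in cells so higher fluorescence means more efflux inhibition; 0 = negative control wells and 1 = enniatin B 25 µM full block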); details: S. cerevisiae pump-expressing triplex, Nile Red efflux flow cytometry; at 10 µM; stronger effect = higher value
[19] = biological target: ATP-binding cassette sub-family B member 6 (Homo sapiens) (UniProt Q9NP58); assay: blockers of ABCB6-driven porphyrin uptake – K562-ABCB6 cells, flow cytometry, validation set, pilot screen (AID 588550;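 active = inhibition above the screen-wide mean plus 3 SD, about 51%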;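 also: 0% = DMSO wells and 100% = benzethonium chloride 70 µM positive control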); details: K562-ABCB6 porphyrin accumulation, 1 h, at 10 µM, stronger effect = higher value
[20] = AML differentiation inducers, ER-HoxA9 marrow cells – cell-based, GFP/MAC1 double positive, flow cytometry, validation set, primary screen (AID 588685;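 active = differentiation response of at least 50%, scaled between solvent and reference control, from cells with both markers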;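 also: compound exposure lasts four days before antibody staining and flow analysis; 0% = DMSO wells and 100% = 5 µM fulvestrant positive control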); details: stronger effect = higher value

O=c1[nH]c(=S)[nH]c(O)c1N=Nc1ccc(S(=O)(=O)N2CCc3ccccc32)cc1
95.9%: GTP binding, percent of control [1]

O=C1CN=C(c2ccccc2F)c2cc(Cl)ccc2N1
active: GFP response vs DMSO [3] 147%
67.2%: double positive events [7]
inactive: percent of DMSO control GFP [2] 90.9% | percent response of DMSO control [4] 95.2% | GFP response vs DMSO [5] 78.7% | GFP response, % of DMSO [6] 88% | vesicle binding response [7] 272% | inhibition [8] 1.61% | superoxide response (% of plate) [9] 98.6% | aptamer binding inhibition [10] -3% | response [11] -21.4% | inhibition [12] 43.2% | response [13] -7.23% | binding (% of control) [14] 94.8% | inhibition [15] 3.7% | inhibition [16] 0.4% | inhibition [17] 1.5% | efflux inhibition (fraction of control) [18] 0.27 | inhibition [19] 14% | differentiation response [20] 11.5%

Cc1cc(C)cc(N2C(=O)NC(=O)/C(=C\C=C\c3ccco3)C2=O)c1
83.8%: GTP binding, percent of control [1]

CC12CN3CC(C)(CN(C1)C31CCOCC1)C2=O
inactive: percent of DMSO control GFP [2] 92.6% | percent response of DMSO control [4] 101% | GFP response vs DMSO [5] 90.2% | GFP response, % of DMSO [6] 94.5% | vesicle binding response [7] 166% | inhibition [8] 5.49% | superoxide response (% of plate) [9] 90% | aptamer binding inhibition [10] 2% | response [11] 3.7% | inhibition [12] 40.7% | response [13] -6.81% | binding (% of control) [14] 100% | inhibition [15] 1.2% | inhibition [16] 0.1% | inhibition [17] -2.4% | efflux inhibition (fraction of control) [18] -0.09 | inhibition [19] 13% | differentiation response [20] -2.46%
active: GFP response vs DMSO [3] 145%
65.1%: double positive events [7]

O=C1C(=O)c2ccccc2-c2ccccc21
inactive: GFP response vs DMSO [3] 126% | percent response of DMSO control [4] 92.9% | GFP response vs DMSO [5] 60.6% | GFP response, % of DMSO [6] 36.3% | vesicle binding response [7] 176% | inhibition [8] -0.43% | superoxide response (% of plate) [9] 83% | response [13] 0.26% | binding (% of control) [14] 98.9% | inhibition [15] 5.3% | inhibition [16] 0.6% | inhibition [17] -4.7% | inhibition [19] -64%
active: percent of DMSO control GFP [2] 73.2% | aptamer binding inhibition [10] 67% | response [11] 112% | efflux inhibition (fraction of control) [18] 2.06 | differentiation response [20] 100%
61.3%: double positive events [7]

Cc1nn(Cc2ccccc2)c(Cl)c1C(=O)O
86.7%: GTP binding, percent of control [1]

O=C(O)c1cn(Cc2ccc(F)cc2)c2ccccc12
112%: GTP binding, percent of control [1]

O=Cc1cn(Cc2ccc(F)cc2)c2ccccc12
60.5%: double positive events [7]
inactive: percent of DMSO control GFP [2] 97.8% | GFP response vs DMSO [3] 113% | percent response of DMSO control [4] 90.1% | GFP response vs DMSO [5] 129% | GFP response, % of DMSO [6] 102% | vesicle binding response [7] 173% | inhibition [8] 2.3% | superoxide response (% of plate) [9] 99.1% | aptamer binding inhibition [10] 1% | response [11] 14.3% | inhibition [12] 49.4% | response [13] -7.85% | binding (% of control) [14] 97.2% | inhibition [15] 8.3% | inhibition [16] 3.1% | inhibition [17] 3.2% | efflux inhibition (fraction of control) [18] 0.12 | inhibition [19] 2%
active: differentiation response [20] 93.6%

O=c1[nH]c2ccccc2n1C1CCN(CCCC(c2ccc(F)cc2)c2ccc(F)cc2)CC1
inactive: percent of DMSO control GFP [2] 97.1% | GFP response vs DMSO [3] 107% | percent response of DMSO control [4] 103% | GFP response vs DMSO [5] 130% | GFP response, % of DMSO [6] 120% | vesicle binding response [7] 184% | inhibition [8] 41.5% | superoxide response (% of plate) [9] 88.4% | aptamer binding inhibition [10] -13% | inhibition [12] -9.19% | binding (% of control) [14] 114% | inhibition [15] -2.3% | inhibition [16] -1.7% | inhibition [17] -3% | efflux inhibition (fraction of control) [18] 0.12 | inhibition [19] 6% | differentiation response [20] 13.7%
active: response [11] 67.3% | response [13] 73.1%
56.5%: double positive events [7]

C[N+]1(C)[C@@H]2CC[C@H]1CC(OC(=O)C(CO)c1ccccc1)C2 (stereo partly drawn)
inactive: percent of DMSO control GFP [2] 105% | GFP response vs DMSO [3] 96.3% | percent response of DMSO control [4] 105% | GFP response vs DMSO [5] 113% | GFP response, % of DMSO [6] 110% | vesicle binding response [7] 7000% | inhibition [8] -14.1% | superoxide response (% of plate) [9] 91% | aptamer binding inhibition [10] 1% | response [11] -8.13% | inhibition [12] -5.05% | response [13] 0.35% | binding (% of control) [14] 98% | inhibition [15] 3.3% | inhibition [16] -0.2% | inhibition [17] -4.9% | efflux inhibition (fraction of control) [18] -0.1 | inhibition [19] 7% | differentiation response [20] -15.2%
64.9%: double positive events [7]

C[N+]1(C)CCc2cc3c(cc2[C@H]1[C@@H]1OC(=O)c2c1ccc1c2OCO1)OCO3
inactive: percent of DMSO control GFP [2] 105% and 102% | GFP response vs DMSO [3] 102% and 108% | percent response of DMSO control [4] 104% and 93.1% | GFP response vs DMSO [5] 98% and 90.1% | GFP response, % of DMSO [6] 100% and 93.4% | vesicle binding response [7] 128% and 1190% | inhibition [8] 5.61% and 11% | superoxide response (% of plate) [9] 93.4% and 102% | aptamer binding inhibition [10] -1% and 5% | response [11] -0.95% and -3.71% | response [13] -7.78% and 0.91% | binding (% of control) [14] 101% and 97.9% | inhibition [15] -0.6% and -2.3% | inhibition [16] -1% and -0.6% | inhibition [17] 1% and -2.4% | efflux inhibition (fraction of control) [18] 0.115 and -0.1 | inhibition [19] 24% and -3% | differentiation response [20] -10.4% and 1.22%
55.1% (active) and -7.04% (inactive): inhibition [12]
60.5% and 65.5%: double positive events [7]
